Abs 340nm: absorbance at 340 nm. fold change at 10 µM. 65,000 tested, under 10 active. compound absorbance at 340 nm, fold over control;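 active = at 10 µM dose, initial 340 nm absorbance at least 2 fold that of control wells; inactive = change under 2 fold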;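 note: initial absorbance extrapolated from kinetic A340 decline of NADH oxidation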
Spn PMK inh: S. pneumoniae PMK inhibition. inhibition, % at 10 µM. purified PMK, PK/LDH-coupled NADH absorbance 340 nm. 65,000 compounds, 0.49% hits. AID 539;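 active = top-ranked compounds by inhibition in the single 10 µM screen, taking a fixed number of the strongest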
Spn DPM-DC inh: S. pneumoniae DPM-DC inhibition; AID 556; calls only at 10 µM; 65,000 compounds, 0.49% hits; purified DPM-DC, PK/LDH coupled NADH fluorescence;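 active = the 320 compounds with the highest percent inhibition in the single-dose primary screen, excluding strongly autofluorescent ones, cut at about 32% in these data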;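 note: kinetic rate of NADH fluorescence loss reporting ADP formed by the decarboxylase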
Spn MK inh: S. pneumoniae mevalonate kinase inhibition | purified MK, PK/LDH-coupled NADH absorbance 340 nm | 65,000 compounds, 0.48% hits | inhibition, % at 10 µM | AID 555;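 active = ranked among the strongest by inhibition in the single 10 µM screen, a fixed top-ranked set picked for dose follow-up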
Autofluor 339: intrinsic fluorescence of library compounds, ex339/em460 – biochemical, MLSMR library, data from DPM-DC assay, artefact control, profiling panel; compound autofluorescence, ex339/em460 nm, NADH buffer; active compounds read high; 1 = no-compound wells, NADH background; fluorescence fold increase at 10 µM; 65,000 compounds, 5.5% hits; AID 709;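 active = at 10 µM, mean starting fluorescence two-fold or more over control wells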;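 note: signal is the first read of a kinetic run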
NADH enzymes: inhibition of NAD/NADH coupling enzymes, library profiling; coupled PK/LDH NADH assays, four targets; IC50, µM (series often up to 10 µM); 65,000 compounds, 0.02% hits; AID 774;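 active = single-dose screening hits from any of four coupled enzyme assays that gave an IC50 when retested across doses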;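 note: the DPM-DC format reads NADH fluorescence rather than 340 nm absorbance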
A number is an active result; i = inactive; nt = not tested or not shown; + = active, no number. In the library only some 6.3% were active in any assay of this set; here they are far more common.

SMILES	Abs 340nm	Spn PMK inh	Spn DPM-DC inh	Spn MK inh	Autofluor 339	NADH enzymes
COC(=O)C1=CN(C(C)C)C=C(C(=O)OC)C1c1cc2c(cc1Br)OCO2	i	i	i	i	2	i
Cc1cc(C)n2cc(CSc3ncccc3C(=O)O)nc2n1	i	i	nt	i	5	i
O=C(NC1CCCC1)c1cnn2c(C(F)(F)F)cc(-c3ccco3)nc12	i	i	i	i	2.92	i
COc1cc2cc(CN(Cc3cccnc3)C(=O)NCc3ccccc3)c(=O)[nH]c2cc1OC	i	i	nt	i	4.8	i
CC1(C)Cc2c(C#N)c(N3CCCC3)nc(-c3ccco3)c2CO1	i	i	nt	i	2.2	i
N#Cc1nc(-c2ccccc2F)oc1NCc1cccc2c1OCO2	i	i	i	i	i	i
c1ccc(-c2cnc(-c3cccnc3)o2)cc1	i	i	nt	i	2.09	i
Cn1c(=O)[nH]c2cc(Cl)cnc21	i	i	i	i	i	i
Cc1ccc(C(=O)C2=C(O)C(=O)N(CCCN(C)C)C23C(=O)N(C)c2ccccc23)o1 (stereo not given)	i	i	i	i	i	i
O=C1CC(c2ccc3c(c2)OCO3)c2cc3c(cc2N1)OCCO3 (stereo not given)	i	i	i	i	i	i
N#Cc1nc(-c2cccc3ccccc23)oc1N1CCCCC1	i	i	nt	i	3.7	i
CCOCCn1c(CN2CCCCC2)nc2c1c(=O)n(C)c(=O)n2C	i	i	i	i	i	i
Cn1nc(CC(=O)Nc2ccc3c(c2)CCC3)c2ccccc2c1=O	i	i	i	i	i	i
CC1(C)C(=O)Nc2ccccc2N1C(=O)COC(=O)C12CC3CC(CC(O)(C3)C1)C2	i	i	i	i	i	i
COc1ccc(-c2noc(CCC(=O)N3CCN(c4cccc(C(F)(F)F)c4)CC3)n2)cc1	i	i	i	i	i	i
C=C(C)Cn1c(COc2ccccc2)nnc1SCC(=O)O	i	i	+	i	i	i
CCCN1Cc2cccc(C(=O)NCCCOC(C)C)c2C1=O	i	i	i	i	i	i
O=C(NCCN1CCOCC1)c1ccc(=O)oc1	i	i	i	i	i	i
Cc1ccc(C(=O)Nc2sc3c(c2C(=O)O)CCCCC3)o1	i	i	i	i	i	i
O=c1cc(-c2ccccc2)c2ccc(O)c(CN3CCCCC3)c2o1	i	i	i	i	2.4	i
CCOC(=O)c1cc2c(=O)n3ccccc3nc2n(CCCOC)c1=NC(=O)C(C)(C)C	i	i	nt	i	2.4	i
CCOC(=O)C1=C(SCC(=O)Nc2ccccc2)NC(=O)C(C#N)C12CCCCC2 (stereo not given)	i	i	i	i	i	i
O=C(NCc1ccco1)c1nc2nc(-c3cccs3)cc(C(F)(F)F)n2n1	i	i	nt	i	3.84	i
Cc1ccc(Nc2ncnc3nc[nH]c23)cc1Cl	i	i	i	i	i	i
CC(=O)Nc1nonc1-c1nc2ccccc2n1CCC(C)C	i	i	i	i	i	i
SMILES	Abs 340nm	Spn PMK inh	Spn DPM-DC inh	Spn MK inh	Autofluor 339	NADH enzymes
CS(=O)(=O)N1CCCC(C(=O)NCCCN2CCN(Cc3ccccc3)CC2)C1 (stereo not given)	i	i	i	i	i	i
COc1cc(-c2nnc(COc3ccc4ccccc4c3)o2)cc(OC)c1OC	i	28	i	i	i	i
Cc1ccc(C2/C(=C(\O)c3c(C)nc4ccccn34)C(=O)C(=O)N2CCCN2CCOCC2)o1 (stereo not given)	i	i	i	i	i	i
CC(=O)c1ccc(N2CCCC2)c(F)c1	i	i	i	i	i	i
O=C(Cn1cnnn1)OCC(=O)c1ccc(Cl)s1	i	i	i	i	2.3	i
COC(=O)c1c(NC(=O)c2cccs2)sc2c1CCC(C)C2 (stereo not given)	i	i	i	i	3.15	i
O=C(CSc1ccc2nnc(-c3ccc(F)cc3)n2n1)NCC1CCCO1 (stereo not given)	i	i	i	i	2.3	i
CCc1cc2c(=O)c(-c3nc4ccccc4[nH]3)coc2cc1OC(=O)N1CCOCC1	i	i	+	i	i	i
Cc1cc(NC(=O)CCCS(=O)(=O)c2nc(-c3cccs3)cc(C(F)(F)F)n2)no1	i	i	nt	i	3.4	i
CCOC(=O)CSC1=Nc2ccccc2C2=NC(CC(=O)NCc3cccs3)C(=O)N12 (stereo not given)	i	i	i	i	i	i
COC(=O)C1=CN(CCCN2CCCC2=O)C=C(C(=O)OC)C1c1cccs1	i	i	nt	i	4.82	i
Cc1ccccc1-c1nnc(-c2ccccc2)o1	i	i	i	i	i	i
COc1cc2nc(N3CCN(C(=O)C4CCCO4)CC3)nc(N)c2cc1OC (stereo not given)	i	i	nt	i	3.9	i
Oc1ccccc1-c1nc(NCC2CCCO2)c2ccccc2n1 (stereo not given)	i	i	i	i	i	i
CCOC(=O)N1CCN(C(=O)Nc2ccc3nc(C)c(C)nc3c2)CC1	i	i	nt	i	2.2	i
Cc1cc(C)n2nc3nc(N4CCCC4)nc(-c4ccccc4)c3c2n1	i	i	i	i	3.16	i
Cn1c(SCc2nc3ccccc3[nH]2)nnc1-c1cccs1	i	i	i	i	i	i
O=C(C1CCC1)N1CCN(Cc2ccccc2)CC1	i	i	i	i	i	i
CCCCCCS(=O)[C@H]1CS(=O)(=O)C[C@@H]1S(=O)CCCCCC (stereo not given in full)	i	i	i	i	i	i
CC(=O)Nc1sc2c(c1C#N)CCCCC2	i	i	i	i	i	i
O=C(Oc1ccc(-c2cn3c(n2)SCC3)cc1)c1ccccc1	i	i	i	i	i	i
CC(=O)Nc1c(OC(C)=O)ccc2c(C)cc(=O)oc12	i	i	nt	i	5.1	i
CC(C)OC(=O)CC(=O)CSc1nc2c(cc1C#N)CCCC2	i	i	nt	i	3.7	i
CC1CCCN(c2oc(-c3cccc4ccccc34)nc2C#N)C1 (stereo not given)	i	i	nt	i	3.8	i
O=C(NCCN1CCN(C(=O)c2cc3ccccc3oc2=O)CC1)c1cc2ccccc2oc1=O	i	i	i	i	i	i
SMILES	Abs 340nm	Spn PMK inh	Spn DPM-DC inh	Spn MK inh	Autofluor 339	NADH enzymes
Cc1nn(-c2ccccc2)c2sc(C(=O)N3CCOCC3)cc12	i	i	i	i	i	i
COC(=O)c1ccsc1NC(=O)c1ccc2c(c1)OCCO2	i	i	nt	i	2.1	i
CN1C(=O)c2oc3ccccc3c(=O)c2C1c1ccncc1 (stereo not given)	i	i	i	i	i	i
N=c1c(S(=O)(=O)c2ccccc2)cc2c(=O)n3ccccc3nc2n1Cc1ccco1	i	i	nt	i	4	i
O=C(Nc1cccc2nsnc12)c1ccc(F)cc1	i	i	i	i	i	i
CCCC1Cc2nc(N3CCCCC3)c(C#N)cc2CO1 (stereo not given)	i	i	nt	i	3.6	i
CC(=O)C(Sc1nc(-c2ccco2)nc2c1c(=O)n(C)c(=O)n2C)C(=O)N(C)C (stereo not given)	i	i	i	i	2.2	i
COC(=O)Cn1c(=NC(=O)CSC(C)=O)sc2ccccc21	i	i	+	i	i	i
